High-throughput results (PubChem BioAssay)
MCL1 BIM primary: MCL1-BIM-BH3 interaction inhibition (human). Q07820. GST-MCL1 / FITC-Bim-BH3 fluorescence polarization. inhibition, % at 10.9 µM. hit rate 0.68% among 320,000;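 active = inhibition above the mean inhibition of all tested compounds plus 3 SD, set per campaign, cut at about 40% in these data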;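 also: 0% = DMSO wells and 100% = unlabeled Bim-BH3 peptide control; higher means more loss of mP so more displacement of Bim peptide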
Target sequence (Q07820 whole entry, looked up): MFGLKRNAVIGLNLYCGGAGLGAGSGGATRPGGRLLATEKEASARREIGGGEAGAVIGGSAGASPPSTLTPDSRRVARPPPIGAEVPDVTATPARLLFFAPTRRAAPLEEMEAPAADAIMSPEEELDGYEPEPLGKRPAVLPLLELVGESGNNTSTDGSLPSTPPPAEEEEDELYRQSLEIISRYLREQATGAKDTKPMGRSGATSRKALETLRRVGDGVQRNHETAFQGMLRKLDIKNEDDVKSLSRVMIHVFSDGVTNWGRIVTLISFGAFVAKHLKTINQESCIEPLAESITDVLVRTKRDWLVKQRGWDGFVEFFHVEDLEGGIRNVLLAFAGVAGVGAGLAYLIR
E coli Lon inh: inhibitors of E. coli Lon protease; AID 602123; inhibition, % at 7.94 µM; purified E. coli Lon protease, fluorescence polarization; P0A9M0; hit rate 0.42% among 360,000; in the data active = inhibition above about 13%, passing the limit was not always enough;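 also: 0% = enzyme with probe and DMSO and 100% = no enzyme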
Keap1 Nrf2 FP: Keap1-Nrf2 (human) interaction inhibition. Q14145. inhibition, % at 9.4 µM. Keap1 Kelch-Nrf2 peptide fluorescence polarization, 1536-well. hit rate 0.15% among 340,000. AID 504523; in the data active = inhibition above about 12%;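 also: human Keap1 Kelch domain with fluorescein labeled Nrf2 9mer peptide probe; 0% = neutral control wells and 100% = peptide positive control; higher means more block of Keap1 binding to Nrf2 peptide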
C-LANA FP: blocks KSHV LANA C-terminal domain binding to DNA; inhibition, % at 9 µM; hit rate 0.078% among 340,000; MBP-C-LANA/FAM-LBS DNA binding, fluorescence polarization;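 active = highest replicate inhibition at or above 60% at 9 µM, even if other replicates fall short; inactive = all replicates below 60% inhibition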;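 also: 0% = neutral control wells and 100% = 4 µM acridine orange control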
GLD-1 TGE inh: GLD-1-TGE RNA interaction inhibition (C. elegans). Q17339. purified GLD-1 + fluorescein TGE RNA, fluorescence polarization. inhibition, % at 5.96 µM. hit rate 0.44% among 320,000;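 active = percent inhibition above a per-plate cutoff, the plate mean of test compounds plus 3 SD, cut at about 30% in these data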;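 also: 0% = DMSO wells with GLD-1 and probe and 100% = wells lacking GLD-1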
BCLXL inh: Bcl-xL (human) inhibition. Q07817. GST-Bcl-xL / FITC-Bim BH3 peptide fluorescence polarization. inhibition, % at 10.9 µM. hit rate 0.7% among 320,000;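 active = inhibition above the mean of all tested compounds plus 3 SD, cutoff set per campaign, cut at about 30% in these data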;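 also: 0% = DMSO wells and 100% = unlabeled Bim-BH3 peptide competitor; inhibitors lower millipolarization by displacing the labeled peptide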
Bcl-xL conf: Bcl-xL (human) inhibition, MCL1 counter-screen confirmation; shares compounds with MCL1 BIM primary; GST-Bcl-xL / FITC-Bim BH3 peptide FP binding; inhibition, % at 10.9 µM; hit rate 54% among 1,700; AID 2166;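 active = inhibition above a cutoff equal to the mean inhibition of all tested compounds plus 3 SD, cut at about 30% in these data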;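 also: 0% = DMSO wells and 100% = unlabeled Bim BH3 control peptide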
MCL1 inh confirm: MCL1-BIM-BH3 interaction inhibition, confirmation. shares compounds with MCL1 BIM primary. AID 2168. hit rate 61% among 1,700. GST-MCL1 / FITC-Bim-BH3 fluorescence polarization. inhibition, % at 10.9 µM;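 active = inhibition above the average of all tested compounds plus 3 SD, cut at about 40% in these data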;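 also: 0% = DMSO wells and 100% = unlabeled Bim-BH3 control peptide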
GLD1 RNA confirm: GLD-1 TGE RNA interaction inhibition, confirmation. shares compounds with GLD-1 TGE inh. GLD-1/FL-TGE RNA fluorescence polarization, biochemical. inhibition, % at 5.96 µM. hit rate 10% among 550;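 active = average inhibition across triplicates above the hit cutoff set in the primary screen, cut at about 32% in these data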;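 also: 0% = GLD-1 with RNA probe and DMSO and 100% = wells lacking GLD-1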
Keap1 Kelch bind: Keap1 (human) Kelch domain binding. shares compounds with Keap1 Nrf2 FP. Keap1 Kelch thermal shift, delta Tm; hits give high values. max delta Tm, degrees C. hit rate 8% among 400; in the data active = max delta Tm above about 0.48 degrees C
Dye-only ctr: shifts Sypro Orange melt without protein, a false positive | shares compounds with Keap1 Nrf2 FP | delta Tm, degrees C (concentration not given with the values) | 140 tested, under 10 active | Sypro Orange dye-only thermal melt, no protein, delta Tm; top dose 26 µM;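 active = at highest dose tested, delta Tm positive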
eLon confirm: confirmation of E. coli Lon protease inhibitors. shares compounds with E coli Lon inh. purified E. coli Lon, fluorescence polarization. inhibition, % at 7.94 µM. hit rate 31% among 1,400. AID 602230; in the data active = inhibition above about 16%;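 also: 0% = enzyme with probe and DMSO and 100% = no enzyme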
* = called active by the depositor; . = not tested or not shown; + = active, no number. In the library only some 1.3% were active in any assay of this set; here they are far more common.

SMILES	MCL1 BIM primary	E coli Lon inh	Keap1 Nrf2 FP	C-LANA FP	GLD-1 TGE inh	BCLXL inh	Bcl-xL conf	MCL1 inh confirm	eLon confirm	others
O=C(/C=C/c1ccc2c(c1)OCO2)NC1CCCC1	3	-7	-5	1	2	0	.	.	.
COC(=O)c1cc(N2CCN(C)CC2)nc2ccccc12	144*	96*	31*	53	85*	138*	23	35	19*	Keap1 Kelch bind=-0.03
Cc1cc(NC(=O)COC(=O)c2nccnc2N)n(-c2ccccc2)n1	-2	3	-5	2	6	2	.	.	.
CC(=O)Nc1ccc(N2C(=O)c3cccc(NC(C)=O)c3C2=O)cc1	2	-10	-5	-1	51*	2	.	.	.	GLD1 RNA confirm=0
CC1(C(=O)NS(=O)(=O)C2CC2)CCCN(C(=O)c2cccc(OC(F)(F)F)c2)C1 (stereo unspecified)	.	-12	.	.	.	.	.	.	.
CN(C)CCNc1ncnc2c1ncn2[C@H]1CN(CCc2ccccc2)C[C@@H](CO)O1	.	0	.	.	.	.	.	.	.
O=C(/C=C\c1cccs1)N1CCN(Cc2ccc3c(c2)OCO3)CC1	-1	-2	-3	-1	1	2	.	.	.
CCCCNC(=O)[C@@H]1CSC2c3ccc(OC)c(OC)c3C(=O)N21 (stereo partly specified)	3	0	2	-5	2	2	.	.	.
Cc1ccc(N2CCN(C(=S)Nc3ccccc3C)CC2)cc1	4	11	-2	4	-3	5	.	.	.
COc1[nH]c(/N=C/c2ccccc2)c(C#N)c1C#N	194*	149*	78*	102*	159*	160*	50*	40*	8	Keap1 Kelch bind=-0.04
COC(=O)[C@H]1[C@H]2C[C@H]3c4[nH]c5ccccc5c4CCN3C[C@H]2CC[C@@H]1O	-2	4	-2	4	8	1	.	.	.
Cc1cc(=O)c2c([nH]1)c(C)cc1[nH]c(C)c(C)c12	100*	-112	25*	51	68*	101*	27	27	.	Keap1 Kelch bind=-0.16;Dye-only ctr=-26
CC1CCN(c2oc(-c3ccc(F)cc3)nc2C#N)CC1	11	11	1	-1	34*	2	.	.	.	GLD1 RNA confirm=-1
O=c1[nH]nc(CNc2ccc(O)cc2)c2ccccc12	76*	51*	-8	2	89*	79*	51*	41*	-11
Cc1ccc(S(=O)(=O)N2C(=O)CCC2C(=O)O/N=C(\N)c2cccc([N+](=O)[O-])c2)cc1 (stereo unspecified)	4	-4	-5	1	2	6	.	.	.
CCN(C(=O)COC(=O)c1cc(-c2cccc3ccccc23)nc2ccccc12)C1CCS(=O)(=O)C1 (stereo unspecified)	98*	40*	-1	0	39*	91*	50*	73*	18*	GLD1 RNA confirm=12
CCN(CC)C(=O)CSc1nnc2nnc3cc(OC)ccc3n12	148*	132*	.	.	120*	138*	124*	159*	118*
Cc1nn(C)c(C)c1N1C(=O)c2cccc3c(N)ccc(c23)C1=O	+	+	116*	183*	+	+	+	+	+
COc1ccc2c3c(cccc13)C(=O)N(O)C2=O	69*	38*	-2	1	28	69*	67*	77*	87*
